Where “and” joins values, the source holds several entries; their conditions need not be identical. Equal entries are not always repeated. Records with an inconclusive call do not appear. Calls of active or inactive are those of the source.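 How the source made its calls, unless noted: active means compounds whose cell count with miR-34 switched on is under 0.7 times the count with it off; inactive means the rest.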
Key:
[1] = circadian clock period modulators, cell-based, LOPAC library, luminescence reporter (AID 2774; call rule not given here;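 further: values are relative to mean of DMSO wells on each plate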); conditions: circadian reporter cells, at 7 µM, actives lie on both sides
[2] = tested on: Hepatitis C virus NS3 helicase; assay: HCV NS3 helicase inhibitors, primary screen, biochemical, fluorescence polarization, LOPAC1280 library (AID 687035; in the data active means inhibition above about 37%); conditions: Purified HCV NS3 helicase, Cy5-dT15 ssDNA binding fluorescence polarization; stronger effect = higher value; concentration not given here
[3] = Cy5 fluorescence quenching or enhancement artefacts, artefact control for HCV NS3 helicase inhibitor project, biochemical, LOPAC1280 (AID 687037; call rule not given here); conditions: Cy5-DNA-NS3h complex fluorescence interference counterscreen
[4] = sensitizers of A549 cells to miR-34 induction, primary screen, imaging, A549 dox-inducible miR-34, nuclei and caspase counts (AID 1347080); conditions: A549 miR-34 inducible, Hoechst nuclei count, 48 h
[5] = viability rescue of complex I mutant cybrids, primary screen, cell-based, galactose medium, ATP luminescence (AID 1645843;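 active means z-score of at least 1.8 in each of two replicates, scored against plate mean and spread of sample wells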;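 further: positive z means more ATP and so rescue of galactose-driven cybrid death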); conditions: complex I mutant cybrid cells, 72 h, stronger effect = higher value
[6] = molecular target: ATP-dependent translocase ABCB1 (Homo sapiens) (UniProt P08183); assay: MDR1 (ABCB1) efflux transporter inhibition, cell-based (AID 377; in the data active means fluorescence slope change above about 50%); conditions: MDR1-expressing cells, fluorescent substrate accumulation slope; stronger effect = higher value; concentration not given here
ATP-dependent translocase ABCB1 (Homo sapiens), sequence (P08183 whole entry, looked up): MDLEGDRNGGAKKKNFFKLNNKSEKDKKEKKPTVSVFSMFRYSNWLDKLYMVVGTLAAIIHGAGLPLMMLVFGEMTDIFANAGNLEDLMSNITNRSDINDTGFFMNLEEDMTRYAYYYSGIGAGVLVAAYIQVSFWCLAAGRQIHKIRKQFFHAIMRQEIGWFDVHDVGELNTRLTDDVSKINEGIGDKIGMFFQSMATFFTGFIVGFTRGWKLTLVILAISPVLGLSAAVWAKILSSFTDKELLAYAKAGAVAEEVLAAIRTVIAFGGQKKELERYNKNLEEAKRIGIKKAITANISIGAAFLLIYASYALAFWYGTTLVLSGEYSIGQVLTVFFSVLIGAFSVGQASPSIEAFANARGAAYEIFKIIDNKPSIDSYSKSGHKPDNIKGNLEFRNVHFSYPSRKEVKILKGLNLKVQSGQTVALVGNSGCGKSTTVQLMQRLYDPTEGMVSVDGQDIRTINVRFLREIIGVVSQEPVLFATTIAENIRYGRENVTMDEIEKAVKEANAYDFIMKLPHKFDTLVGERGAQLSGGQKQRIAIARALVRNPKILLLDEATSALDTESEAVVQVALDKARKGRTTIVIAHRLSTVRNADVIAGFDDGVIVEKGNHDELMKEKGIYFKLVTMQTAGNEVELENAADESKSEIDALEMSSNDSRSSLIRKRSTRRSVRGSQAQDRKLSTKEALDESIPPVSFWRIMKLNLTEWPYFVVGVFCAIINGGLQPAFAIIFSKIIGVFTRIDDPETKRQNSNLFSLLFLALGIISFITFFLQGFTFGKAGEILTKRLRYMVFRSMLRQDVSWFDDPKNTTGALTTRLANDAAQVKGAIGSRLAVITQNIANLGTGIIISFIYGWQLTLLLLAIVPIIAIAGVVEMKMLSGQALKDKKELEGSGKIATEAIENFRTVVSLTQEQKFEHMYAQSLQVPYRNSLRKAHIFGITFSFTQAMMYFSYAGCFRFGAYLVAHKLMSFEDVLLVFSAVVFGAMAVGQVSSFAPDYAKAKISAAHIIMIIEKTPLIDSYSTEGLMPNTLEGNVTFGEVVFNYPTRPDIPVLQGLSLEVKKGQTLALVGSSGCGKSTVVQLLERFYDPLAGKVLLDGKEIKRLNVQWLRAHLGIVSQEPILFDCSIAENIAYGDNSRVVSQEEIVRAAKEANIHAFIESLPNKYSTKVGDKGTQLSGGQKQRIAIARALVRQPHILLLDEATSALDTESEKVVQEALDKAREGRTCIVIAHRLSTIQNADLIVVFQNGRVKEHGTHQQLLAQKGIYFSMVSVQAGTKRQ

[7] = hESC survival regulators, cell-based (AID 493140; call rule not given here;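 further: cells exposed to compounds for four days before counting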); conditions: human embryonic stem cell survival screen; stronger effect = higher value
[8] = liver-stage malaria parasite growth inhibition, primary screen, cell-based, HepG2, luciferase luminescence, HepG2 viability (AID 624349; in the data active means parasite load remaining mostly below about 12%, no sharp cut-off; inactive means mostly above about 10%;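 further: 100% = mean of DMSO negative control wells on the same plate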); conditions: P. berghei liver stage in HepG2, luciferase luminescence, concentration not given here; parasite load remaining: stronger effect = lower value; viability: measured here: HepG2 viability without parasites
[9] = measured here: relative caspase fold change +Dox/-Dox
[10] = measured here: total cells with miR-34 induction, stronger effect = lower value
[11] = measured here: total cells without miR-34 induction
[12] = stronger effect = lower value, cell number ratio, induced over uninduced

**Q.** For CC(C)CC(NP(=O)(O)O[C@@H]1O[C@@H](C)[C@H](O)[C@@H](O)[C@H]1O)C(=O)NC(Cc1c[nH]c2ccccc12)C(=O)O (some centres undefined), which period change [1] is on record?
**A.** 0.015 h (inactive)

**Q.** What about the inhibition [2] of the same molecule?
**A.** -2% (inactive)

**Q.** And the fluorescence ratio (interference) [3]?
**A.** 1 (inactive)

**Q.** What about the fold change ([4]; stronger effect = lower value) of the same molecule?
**A.** 0.965 (inactive)

**Q.** What about the fold change [4, 9] of the same molecule?
**A.** 0.942

**Q.** And the cell count [4, 10]?
**A.** 10500

**Q.** What about the cell count [4, 11] of the same molecule?
**A.** 10900

**Q.** What about the z-score [5] of the same molecule?
**A.** 0.455 (inactive)

**Q.** Which fold change [4, 12] does the source give for COc1cc2c(cc1OC)[C@@]13CCN4CC5=CCOC6CC(=O)N2C1C6C5CC43 (some centres undefined) here?
**A.** 0.989 (inactive)

**Q.** And the fold change [4, 9]?
**A.** 1.53

**Q.** What about the cell count [4, 10] of the same molecule?
**A.** 8280

**Q.** And the cell count [4, 11]?
**A.** 8360

**Q.** What about the z-score [5] of the same molecule?
**A.** -0.335 (inactive)

**Q.** With O=C1C=C2C=C[C@@H]3CC2(O1)[C@H]1CCCCN31 as the molecule, how does the fluorescence slope change [6] read?
**A.** 28.7% (inactive)

**Q.** What about the survival [7] of the same molecule?
**A.** 2.33 (inactive)

**Q.** What about the parasite load remaining [8] of the same molecule?
**A.** 0.53% (active)

**Q.** And the viability [8]?
**A.** 98.2%

**Q.** And the fold change ([4]; stronger effect = lower value)?
**A.** 0.999 (inactive)

**Q.** And the fold change [4, 9]?
**A.** 0.949

**Q.** And the cell count [4, 10]?
**A.** 2810

**Q.** What about the cell count [4, 11] of the same molecule?
**A.** 2810

**Q.** What does the source list for Oc1cc2c(cc1O)C1c3ccccc3CNC1CC2 (centres undefined)?
**A.** fold change [4, 12]: 0.881 (inactive); fold change [4, 9]: 2.62; cell count [4, 10]: 9630; cell count [4, 11]: 10900; z-score [5]: -1.86 (inactive)

**Q.** With CCCCC/C=C\C/C=C\C/C=C\C/C=C\CCCC(=O)N[C@H](C)CO as the molecule, how does the survival [7] read?
**A.** 87.2 (inactive)

**Q.** What about the fold change ([4]; stronger effect = lower value) of the same molecule?
**A.** 0.941 (inactive) and 1.01 (inactive)

**Q.** What about the fold change [4, 9] of the same molecule?
**A.** 0.931 and 0.764

**Q.** What about the cell count [4, 10] of the same molecule?
**A.** 5390 and 6000

**Q.** And the cell count [4, 11]?
**A.** 5730 and 5950

**Q.** For CCCCCCCCCCCCCCCCOC[C@@H](O)COP(=O)([O-])OCC[N+](C)(C)C, which survival [7] is on record?
**A.** 114 (inactive)

**Q.** What about the fold change ([4]; stronger effect = lower value) of the same molecule?
**A.** 0.982 (inactive) and 0.938 (inactive)

**Q.** What about the fold change [4, 9] of the same molecule?
**A.** 1.56 and 0.831

**Q.** What about the cell count [4, 10] of the same molecule?
**A.** 5950 and 5610

**Q.** And the cell count [4, 11]?
**A.** 6060 and 5980

**Q.** What does the source list for CCCCCCCCCCCCCCCC(=O)OC[C@H](COP(=O)([O-])OCC[N+](C)(C)C)OC(C)=O?
**A.** survival [7]: 57 (inactive); fold change ([4]; stronger effect = lower value): 0.988 (inactive); fold change [4, 9]: 1.32; cell count [4, 10]: 5610; cell count [4, 11]: 5670

**Q.** Which results are given for C=C(C)CN1CC[C@]23c4c5ccc(O)c4OC2c2[nH]c4ccccc4c2C[C@@]3(O)C1C5 (some centres undefined)?
**A.** fold change ([4]; stronger effect = lower value): 0.245 (active); fold change [4, 9]: 1.96; cell count [4, 10]: 761; cell count [4, 11]: 3110; z-score [5]: -1.44 (inactive)

**Q.** For CCN1C[C@@]2(COC)C3[C@@H](OC)[C@H]4[C@@H]1[C@@]3(C1C[C@@]3(O)[C@H](OC(=O)c5ccccc5)C1[C@]4(OC(C)=O)[C@@H](O)[C@H]3OC)[C@@H](OC)C[C@H]2O (some centres undefined), which survival [7] is on record?
**A.** 3.83 (inactive)

**Q.** What about the parasite load remaining [8] of the same molecule?
**A.** 56% (inactive) and 73.1% (inactive)

**Q.** And the viability [8]?
**A.** 104% and 80.1%

**Q.** And the fold change ([4]; stronger effect = lower value)?
**A.** 0.874 (inactive)

**Q.** And the fold change [4, 9]?
**A.** 1.14

**Q.** And the cell count [4, 10]?
**A.** 8650

**Q.** And the cell count [4, 11]?
**A.** 9900

**Q.** For COc1ccc(C[C@@H]2NC[C@@H](O)[C@@H]2OC(C)=O)cc1, which survival [7] is on record?
**A.** 0.25 (inactive)

**Q.** What about the parasite load remaining [8] of the same molecule?
**A.** 4.56% (inactive)

**Q.** And the viability [8]?
**A.** 32.9%

**Q.** And the fold change ([4]; stronger effect = lower value)?
**A.** 0.95 (inactive)

**Q.** What about the fold change [4, 9] of the same molecule?
**A.** 1.1

**Q.** What about the cell count [4, 10] of the same molecule?
**A.** 1100

**Q.** What about the cell count [4, 11] of the same molecule?
**A.** 1160

**Q.** With Oc1ccc2c3c1OC1C(O)CC[C@@]4(O)C(C2)N(CC2CCC2)CC[C@]314 (some centres undefined) as the molecule, how does the fold change ([4]; stronger effect = lower value) read?
**A.** 0.877 (inactive)

**Q.** And the fold change [4, 9]?
**A.** 1.82

**Q.** And the cell count [4, 10]?
**A.** 8530

**Q.** What about the cell count [4, 11] of the same molecule?
**A.** 9720

**Q.** What about the z-score [5] of the same molecule?
**A.** 0.8 (inactive)

**Q.** Which fold change ([4]; stronger effect = lower value) does the source give for C[C@]12CCC(O)CC1=CCC1C2CC[C@]2(C)C(=O)CCC12 (some centres undefined) here?
**A.** 1.16 (inactive)

**Q.** And the fold change [4, 9]?
**A.** 1.21

**Q.** And the cell count [4, 10]?
**A.** 7950

**Q.** And the cell count [4, 11]?
**A.** 6860

**Q.** And the z-score [5]?
**A.** -0.11 (inactive)

**Q.** For CN1C(CC(O)c2ccccc2)CCCC1CC(O)c1ccccc1 (centres undefined), which survival [7] is on record?
**A.** 5.42 (inactive)

**Q.** And the parasite load remaining [8]?
**A.** 93.7% (inactive) and 75.5% (inactive)

**Q.** And the viability [8]?
**A.** 96.2% and 77.8%

**Q.** And the fold change ([4]; stronger effect = lower value)?
**A.** 0.827 (inactive)

**Q.** What about the fold change [4, 9] of the same molecule?
**A.** 1.06

**Q.** What about the cell count [4, 10] of the same molecule?
**A.** 8680

**Q.** What about the cell count [4, 11] of the same molecule?
**A.** 10500

**Q.** For COc1ccn(C)c(=O)c1C#N, which survival [7] is on record?
**A.** 4.25 (inactive)

**Q.** What about the parasite load remaining [8] of the same molecule?
**A.** 84.9% (inactive)

**Q.** What about the viability [8] of the same molecule?
**A.** 97.3%

**Q.** What about the fold change ([4]; stronger effect = lower value) of the same molecule?
**A.** 0.883 (inactive)

**Q.** And the fold change [4, 9]?
**A.** 1.32

**Q.** And the cell count [4, 10]?
**A.** 9150

**Q.** What about the cell count [4, 11] of the same molecule?
**A.** 10400

**Q.** For CCCCCC=CCC=CCC=CCC=CCCCC(=O)Nc1ccc(O)cc1, which fold change [4, 12] is on record?
**A.** 0.829 (inactive)

**Q.** What about the fold change [4, 9] of the same molecule?
**A.** 1.13

**Q.** And the cell count [4, 10]?
**A.** 7710

**Q.** And the cell count [4, 11]?
**A.** 9290

**Q.** And the z-score [5]?
**A.** -1.44 (inactive)

**Q.** For CC(C)(O)C1C2OC(=O)C1[C@]1(O)CC3O[C@]34C(=O)OC2[C@]14C (some centres undefined) (tested in a mixture with another compound), which fold change ([4]; stronger effect = lower value) is on record?
**A.** 0.954 (inactive)

**Q.** And the fold change [4, 9]?
**A.** 1.55

**Q.** And the cell count [4, 10]?
**A.** 9380

**Q.** And the cell count [4, 11]?
**A.** 9830

**Q.** What about the z-score [5] of the same molecule?
**A.** 0.86 (inactive)

**Q.** Which fluorescence slope change [6] does the source give for COC1=C[C@@H]2C3=C([C@@H]2C1=O)[C@@H](NC(C)=O)CCc1cc(OC)c(OC)c(OC)c13 here?
**A.** 70.2% (active)

**Q.** What about the parasite load remaining [8] of the same molecule?
**A.** 62.8% (inactive)

**Q.** And the viability [8]?
**A.** 107%

**Q.** What about the fold change [4, 12] of the same molecule?
**A.** 0.865 (inactive)

**Q.** What about the fold change [4, 9] of the same molecule?
**A.** 1.41

**Q.** What about the cell count [4, 10] of the same molecule?
**A.** 9450

**Q.** What about the cell count [4, 11] of the same molecule?
**A.** 10900

**Q.** Which fluorescence slope change [6] does the source give for C[C@@H]1NCCc2cc(O)c(O)cc21 here?
**A.** -10.9% (inactive)

**Q.** What about the survival [7] of the same molecule?
**A.** 6 (inactive)

**Q.** And the parasite load remaining [8]?
**A.** 75.9% (inactive) and 47.5% (inactive)

**Q.** And the viability [8]?
**A.** 120% and 73.8%

**Q.** And the fold change [4, 12]?
**A.** 0.841 (inactive)

**Q.** What about the fold change [4, 9] of the same molecule?
**A.** 1.51

**Q.** What about the cell count [4, 10] of the same molecule?
**A.** 8760

**Q.** And the cell count [4, 11]?
**A.** 10400

**Q.** Which results are given for CCC1C=CC=CCC(C)C(O)C(C)C(=O)C(C)C(O)C(C)C(=O)C(C)C(O)C(C)C=CC(=O)OC2C(C)C(CC1)O[C@@]1(CCC(C)C(CC(C)O)O1)C2C (some centres undefined)?
**A.** fold change [4, 12]: 1.03 (inactive); fold change [4, 9]: 1.64; cell count [4, 10]: 7130; cell count [4, 11]: 6920; z-score [5]: -0.03 (inactive)

From PubChem BioAssay
